In the supplement of paper PMC10849652:
Targets with a hit are over-represented here; the source holds about 7,900 in all. About 0.6% of all pairs of compound and target were hits.

Compound: CC(C)(O)CC(=O)NCCn1ccc2ncnc(Nc3ccc(Oc4cccc(C(F)(F)F)c4)c(Cl)c3)c21
Assay: log2 fold change, soluble protein after heating vs DMSO (PISA); higher = thermal stabilisation; K562 cells, 10 uM, 30 min; active = over 0.2 and 3.5 SD of the protein, either way, in both replicates (recomputed)
Procedure, shortened: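 K562 cells (2×10^6 cells/mL) were treated with 10 μM compound for 30 min, and aliquots were heated for 3 min over 48°C-58°C. Pooled aliquots were extracted in PBS with 0.5% NP-40 at 4°C, and the supernatant after 21,000xg for 90 min was measured by TMTpro 16plex LC-MS/MS with channel sums equalised. Reported thermal stability, relative to control samples and from duplicates, is a log2 fold change.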

Chain of UniProt O00291 (O00291 whole entry, looked up): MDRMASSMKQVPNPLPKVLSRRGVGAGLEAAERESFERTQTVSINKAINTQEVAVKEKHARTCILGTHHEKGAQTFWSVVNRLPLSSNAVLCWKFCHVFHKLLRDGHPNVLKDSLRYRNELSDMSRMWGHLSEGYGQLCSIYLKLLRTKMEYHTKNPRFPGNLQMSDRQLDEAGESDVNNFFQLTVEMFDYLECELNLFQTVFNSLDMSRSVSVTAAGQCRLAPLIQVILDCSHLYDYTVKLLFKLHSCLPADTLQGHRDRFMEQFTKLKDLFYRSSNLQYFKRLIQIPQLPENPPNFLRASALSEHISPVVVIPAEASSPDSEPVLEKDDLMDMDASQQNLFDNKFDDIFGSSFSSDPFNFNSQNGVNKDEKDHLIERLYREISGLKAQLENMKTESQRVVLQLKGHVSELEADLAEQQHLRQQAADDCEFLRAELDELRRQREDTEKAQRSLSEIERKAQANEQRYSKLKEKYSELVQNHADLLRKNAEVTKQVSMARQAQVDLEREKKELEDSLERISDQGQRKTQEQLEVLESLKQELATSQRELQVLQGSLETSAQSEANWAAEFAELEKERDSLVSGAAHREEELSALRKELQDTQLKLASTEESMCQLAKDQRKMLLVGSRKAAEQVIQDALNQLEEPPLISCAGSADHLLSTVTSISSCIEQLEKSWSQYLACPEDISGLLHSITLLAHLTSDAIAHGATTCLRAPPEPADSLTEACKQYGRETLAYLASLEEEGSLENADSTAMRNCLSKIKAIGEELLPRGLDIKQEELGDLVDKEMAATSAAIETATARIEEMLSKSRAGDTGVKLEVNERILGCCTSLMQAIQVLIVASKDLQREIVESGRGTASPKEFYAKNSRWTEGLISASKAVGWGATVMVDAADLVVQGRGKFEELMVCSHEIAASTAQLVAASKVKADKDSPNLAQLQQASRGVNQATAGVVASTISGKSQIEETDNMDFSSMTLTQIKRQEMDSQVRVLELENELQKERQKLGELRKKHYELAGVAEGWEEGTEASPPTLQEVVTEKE
Chain of UniProt P15976 (P15976 whole entry, looked up): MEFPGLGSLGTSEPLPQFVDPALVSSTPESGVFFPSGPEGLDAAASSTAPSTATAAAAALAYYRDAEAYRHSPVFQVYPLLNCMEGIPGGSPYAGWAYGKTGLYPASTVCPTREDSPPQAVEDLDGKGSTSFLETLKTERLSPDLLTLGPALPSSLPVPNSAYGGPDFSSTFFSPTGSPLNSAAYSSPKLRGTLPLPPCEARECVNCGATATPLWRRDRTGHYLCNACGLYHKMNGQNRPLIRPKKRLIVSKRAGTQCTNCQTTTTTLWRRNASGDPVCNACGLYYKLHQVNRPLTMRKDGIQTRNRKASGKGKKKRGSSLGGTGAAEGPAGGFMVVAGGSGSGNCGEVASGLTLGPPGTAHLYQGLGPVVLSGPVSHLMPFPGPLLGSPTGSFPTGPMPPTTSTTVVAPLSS
Chain of UniProt P36969 (P36969 whole entry, looked up): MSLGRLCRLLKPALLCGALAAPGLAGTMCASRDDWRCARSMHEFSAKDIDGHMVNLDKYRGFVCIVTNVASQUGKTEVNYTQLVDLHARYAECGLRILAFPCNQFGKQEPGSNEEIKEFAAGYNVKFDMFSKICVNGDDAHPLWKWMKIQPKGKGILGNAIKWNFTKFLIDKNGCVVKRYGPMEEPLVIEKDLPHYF
Chain of UniProt Q53FT3 (Q53FT3 whole entry, looked up): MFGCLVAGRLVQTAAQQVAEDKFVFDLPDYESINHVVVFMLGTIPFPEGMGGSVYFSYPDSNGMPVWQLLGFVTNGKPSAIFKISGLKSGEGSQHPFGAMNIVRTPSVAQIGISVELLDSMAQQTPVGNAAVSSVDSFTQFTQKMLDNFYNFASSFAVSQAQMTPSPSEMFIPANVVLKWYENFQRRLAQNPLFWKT
Chain of UniProt Q9Y692 (Q9Y692 whole entry, looked up): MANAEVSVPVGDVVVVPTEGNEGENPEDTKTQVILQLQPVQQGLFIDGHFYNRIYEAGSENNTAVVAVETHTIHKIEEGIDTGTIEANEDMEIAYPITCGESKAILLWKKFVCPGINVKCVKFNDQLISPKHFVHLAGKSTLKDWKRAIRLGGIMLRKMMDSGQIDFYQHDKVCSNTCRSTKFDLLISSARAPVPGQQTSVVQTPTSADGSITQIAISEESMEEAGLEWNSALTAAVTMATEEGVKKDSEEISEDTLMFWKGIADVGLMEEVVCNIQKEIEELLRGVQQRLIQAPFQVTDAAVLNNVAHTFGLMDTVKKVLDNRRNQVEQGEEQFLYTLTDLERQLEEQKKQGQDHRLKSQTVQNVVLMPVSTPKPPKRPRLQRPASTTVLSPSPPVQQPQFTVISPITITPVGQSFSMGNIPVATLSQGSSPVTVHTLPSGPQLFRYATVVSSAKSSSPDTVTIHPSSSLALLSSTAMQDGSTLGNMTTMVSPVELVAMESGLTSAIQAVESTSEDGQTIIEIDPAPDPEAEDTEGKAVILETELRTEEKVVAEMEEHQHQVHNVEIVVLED
Chain of UniProt Q9ULT8 (Q9ULT8 whole entry, looked up): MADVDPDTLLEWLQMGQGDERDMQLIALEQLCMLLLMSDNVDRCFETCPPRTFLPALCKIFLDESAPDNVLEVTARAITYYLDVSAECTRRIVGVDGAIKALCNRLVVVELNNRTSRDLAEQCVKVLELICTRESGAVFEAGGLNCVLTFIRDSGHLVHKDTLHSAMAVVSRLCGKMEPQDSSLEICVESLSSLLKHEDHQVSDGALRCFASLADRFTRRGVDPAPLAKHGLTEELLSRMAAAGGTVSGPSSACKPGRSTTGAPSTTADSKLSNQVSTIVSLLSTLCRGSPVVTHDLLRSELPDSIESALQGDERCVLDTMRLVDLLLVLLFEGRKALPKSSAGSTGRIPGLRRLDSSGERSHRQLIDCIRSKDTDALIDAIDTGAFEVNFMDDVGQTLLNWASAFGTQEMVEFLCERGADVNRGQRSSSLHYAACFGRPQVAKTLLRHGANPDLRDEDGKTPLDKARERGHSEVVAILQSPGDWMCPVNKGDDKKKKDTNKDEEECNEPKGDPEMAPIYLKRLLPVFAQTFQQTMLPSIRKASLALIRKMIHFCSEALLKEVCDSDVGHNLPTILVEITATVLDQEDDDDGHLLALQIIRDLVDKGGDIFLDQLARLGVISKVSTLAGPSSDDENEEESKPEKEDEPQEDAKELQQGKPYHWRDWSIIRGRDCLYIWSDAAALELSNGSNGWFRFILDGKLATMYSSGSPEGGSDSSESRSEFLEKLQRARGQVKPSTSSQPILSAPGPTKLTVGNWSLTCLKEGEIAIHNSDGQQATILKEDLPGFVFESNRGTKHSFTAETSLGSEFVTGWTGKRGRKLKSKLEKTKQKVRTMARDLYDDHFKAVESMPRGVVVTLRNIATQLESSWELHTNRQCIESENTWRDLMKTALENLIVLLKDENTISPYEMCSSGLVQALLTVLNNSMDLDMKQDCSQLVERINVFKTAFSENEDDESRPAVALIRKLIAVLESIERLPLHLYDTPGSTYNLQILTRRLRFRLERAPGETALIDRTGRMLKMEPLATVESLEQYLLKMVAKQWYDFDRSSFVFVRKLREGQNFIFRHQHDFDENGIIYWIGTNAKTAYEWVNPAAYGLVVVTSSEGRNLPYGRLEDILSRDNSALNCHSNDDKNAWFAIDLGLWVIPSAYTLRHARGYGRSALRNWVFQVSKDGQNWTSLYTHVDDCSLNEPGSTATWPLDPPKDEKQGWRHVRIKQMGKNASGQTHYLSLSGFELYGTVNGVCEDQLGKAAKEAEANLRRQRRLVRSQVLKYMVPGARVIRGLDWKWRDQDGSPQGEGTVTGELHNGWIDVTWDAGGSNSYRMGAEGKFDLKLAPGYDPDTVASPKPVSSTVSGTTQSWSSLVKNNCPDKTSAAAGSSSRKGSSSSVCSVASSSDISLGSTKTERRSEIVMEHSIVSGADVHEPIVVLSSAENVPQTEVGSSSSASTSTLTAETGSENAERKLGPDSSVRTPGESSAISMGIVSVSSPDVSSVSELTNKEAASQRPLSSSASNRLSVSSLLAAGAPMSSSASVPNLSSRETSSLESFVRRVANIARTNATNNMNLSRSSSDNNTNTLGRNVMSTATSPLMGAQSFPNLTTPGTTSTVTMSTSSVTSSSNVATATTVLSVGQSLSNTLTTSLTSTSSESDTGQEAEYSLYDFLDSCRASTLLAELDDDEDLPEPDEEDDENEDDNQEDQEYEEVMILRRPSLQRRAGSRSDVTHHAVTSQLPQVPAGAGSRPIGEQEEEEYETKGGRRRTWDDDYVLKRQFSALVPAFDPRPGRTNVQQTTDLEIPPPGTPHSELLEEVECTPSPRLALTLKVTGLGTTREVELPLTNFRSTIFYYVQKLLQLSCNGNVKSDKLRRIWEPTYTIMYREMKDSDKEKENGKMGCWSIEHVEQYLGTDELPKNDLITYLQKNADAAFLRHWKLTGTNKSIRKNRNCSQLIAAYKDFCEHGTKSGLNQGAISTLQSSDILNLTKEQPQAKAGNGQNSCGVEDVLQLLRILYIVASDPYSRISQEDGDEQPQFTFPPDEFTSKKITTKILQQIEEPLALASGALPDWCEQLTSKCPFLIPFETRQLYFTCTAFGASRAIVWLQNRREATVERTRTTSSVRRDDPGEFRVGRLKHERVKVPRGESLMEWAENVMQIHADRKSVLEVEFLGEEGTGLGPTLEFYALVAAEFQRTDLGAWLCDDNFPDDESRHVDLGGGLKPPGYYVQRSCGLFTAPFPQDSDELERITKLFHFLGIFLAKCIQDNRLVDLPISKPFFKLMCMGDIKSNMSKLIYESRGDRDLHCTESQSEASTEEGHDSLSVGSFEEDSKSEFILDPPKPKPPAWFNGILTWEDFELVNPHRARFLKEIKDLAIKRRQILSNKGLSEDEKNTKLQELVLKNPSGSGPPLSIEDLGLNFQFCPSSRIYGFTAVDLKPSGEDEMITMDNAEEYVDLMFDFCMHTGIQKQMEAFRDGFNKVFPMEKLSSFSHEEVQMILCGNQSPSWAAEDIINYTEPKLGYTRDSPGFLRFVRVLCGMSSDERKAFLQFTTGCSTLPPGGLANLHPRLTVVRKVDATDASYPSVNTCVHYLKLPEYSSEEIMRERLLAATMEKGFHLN

log2 fold change, inactive:
FKBP3 (UniProt Q00688) -0.028
GPX4 (UniProt P36969) 0.003
HEXA (UniProt P06865) 0.024
HECTD1 (UniProt Q9ULT8) -0.048
GLUD2 (UniProt P49448) 0.098
GBF1 (UniProt Q92538) -0.05
HIKESHI (UniProt Q53FT3) -0.045
HBZ (UniProt P02008) -0.042
HIP1 (UniProt O00291) -0.035
HADHB (UniProt P55084) -0.155
GTPBP6 (UniProt O43824) 0.111
GOLPH3 (UniProt Q9H4A6) -0.031
GSTO1 (UniProt P78417) -0.029
GYG1 (UniProt P46976) 0.029
ICMT (UniProt O60725) -0.032
FANCD2 isoform 1 (UniProt Q9BXW9) -0.029
GMEB1 (UniProt Q9Y692) -0.039
GALNT2 (UniProt Q10471) 0.027
GCC2 (UniProt Q8IWJ2) 0
HAX1 (UniProt O00165) -0.156
GGT7 (UniProt Q9UJ14) 0.015
HDAC7 isoform 5 (UniProt Q8WUI4) -0.031
HSPA8 (UniProt E9PK54) 0.058
HIST2H3A (UniProt Q71DI3) -0.021
FLNA (UniProt P21333) -0.086
H2AFX (UniProt P16104) 0.036
GTF2A1 (UniProt P52655) -0.106
GATA1 (UniProt P15976) 0.027
GALNT1 (UniProt Q10472) 0.018
FMC1 (UniProt Q96HJ9) -0.006
GDE1 (UniProt Q9NZC3) -0.033
IDH3A (UniProt P50213) -0.044
FARS2 (UniProt O95363) -0.028
FYB1 isoform 3 (UniProt O15117) 0.06
